Rows were chosen to be rich in hits. Some 10% of all compounds tested hit in one or more screens of this group.
NIH3T3 tox – NIH 3T3 cell cytotoxicity; NIH 3T3 viability, CellTiter-Glo ATP luminescence, 48-72 h; Potency, µM (doses to about 96.7 µM), actives largely listed as inhibitors; 94,000 compounds, 4.3% hits; AID 1345082; further: nearly all actives have a fitted effect of over 55% in size
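First NIH 3T3 cells are plated at 400 cells/well; next compound is pinned in; then plates incubate 48 or 72 hr at 37 °C; finally CellTiter-Glo is added and luminescence read after 10 min.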
HEK cytotox – HEK 293 cell cytotoxicity; HEK 293 viability, ATP luminescence (CellTiter-Glo), 48-72 h; Potency, µM (series often up to 115 µM), most hits filed as inhibitors; 94,000 compounds, 6.6% hits; AID 1345083; further: nearly all actives have a fitted effect of over 60% in size
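ATP-coupled CellTiter-Glo luminescence served as viability read-out, recorded 10 min after reagent addition at room temperature. HEK 293 cells, 250 cells/well, had been incubated with pintool-transferred compound for 48 or 72 hr at 37 degree Celsius.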
FLuc inh – Photinus pyralis luciferase inhibition; P08659; purified P. pyralis luciferase, luminescence, biochemical; Potency, µM (titrated, usually from 115 µM), most hits filed as inhibitors; 76,000 compounds, 2.5% hits; further: nearly all actives have a fitted effect of over 65% in size
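Luminescence read by CCD imager after adding enzyme (10nM final) to wells holding compound, titrated in qHTS. Substrates 10uM each D-luciferin and ATP; buffer 50mM Tris acetate pH 7.5, 10mM Mg acetate, Tween-20, BSA.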
NPR1 antag – blocks ANP-stimulated signaling of human Npr1 receptor; HEK293 hNpr1 GloSensor cGMP, ANP-stimulated luminescence; AID 1347048; 76,000 compounds, 1.6% hits; Potency, µM (highest dose often 46.3 µM), hits mostly inhibitors; calls by dose curve; further: nearly all actives have a fitted effect of over 60% in size
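HEK293 cells stably expressing human Npr1 and cGMP GloSensor pGS-40F, loaded 2 h with 2% GloSensor reagent, given compound 30 min at room temperature. Luminescence read before and 20 min after 0.1 nM hNppA.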
GPT2 inh – GPT2 alanine aminotransferase inhibition; 100,000 compounds, 0.25% hits; Potency, µM (top dose mostly 57.7 µM), most hits filed as inhibitors; Recombinant GPT2, coupled pyruvate oxidase/HRP Amplex Red fluorescence; further: nearly all actives have a fitted effect of over 60% in size
Target sequence (Q8TD30 whole entry, looked up): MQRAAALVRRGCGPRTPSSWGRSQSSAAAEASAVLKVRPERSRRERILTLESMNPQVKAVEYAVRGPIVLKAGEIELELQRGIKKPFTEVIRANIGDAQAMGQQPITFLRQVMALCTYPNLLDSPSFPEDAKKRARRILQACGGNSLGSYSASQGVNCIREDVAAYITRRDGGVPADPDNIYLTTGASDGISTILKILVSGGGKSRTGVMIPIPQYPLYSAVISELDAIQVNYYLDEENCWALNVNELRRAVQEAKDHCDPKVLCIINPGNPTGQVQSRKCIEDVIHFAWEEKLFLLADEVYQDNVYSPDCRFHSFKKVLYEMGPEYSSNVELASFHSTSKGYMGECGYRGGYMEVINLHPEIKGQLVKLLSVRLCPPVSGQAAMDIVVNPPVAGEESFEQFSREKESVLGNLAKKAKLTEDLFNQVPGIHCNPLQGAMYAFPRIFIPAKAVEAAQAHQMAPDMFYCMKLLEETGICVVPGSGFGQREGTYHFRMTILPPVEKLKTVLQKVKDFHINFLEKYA
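Fluorescence of coupled pyruvate oxidase/HRP/Amplex Red system (50uM Amplex, 30 min, dark) reports pyruvate formed by GPT2. Enzyme reaction: 10ng/uL GPT2, 2mM L-alanine, 250uM a-KG, 30 min room temperature, pH 7.5; 50uM AOA control.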
Each line names hits and unclear results; the compound was inactive in the other large screens. Unless noted, the call rests on the fitted dose curve; in most records, active means well fitted curve in the direction sought with a large enough effect; inconclusive means small, poorly fitted or top-dose-only effect, or another doubt; inactive means no such curve, though single readings can be large; an effect the other way counts as inactive or inconclusive.

C#CCNC(=O)C[C@@H]1c2nc(NC(=O)c3ccc(C(C)(C)C)cc3)sc2C[C@@H]2[C@](C)(CO)[C@H](O)CC[C@]21C	NIH3T3 tox 32µM, HEK cytotox inconclusive, FLuc inh 35µM
O=C(NC1CCCN(c2ccc3nnc(-c4ccccc4)n3n2)C1)c1ccccc1 (centres undefined)	NIH3T3 tox 28µM, HEK cytotox 35µM (no result: FLuc inh, NPR1 antag, GPT2 inh)
CNC(=O)c1cc(C)nc2onc(C3CCN(C(=O)Cc4cccc(Cl)c4)C3)c12 (centres undefined)	none (no result: FLuc inh, NPR1 antag, GPT2 inh)
O=C(NCc1ccc(F)cc1)c1nn(CCOc2ccccc2)c2c1CNCC2	NIH3T3 tox inconclusive, HEK cytotox 40µM (no result: FLuc inh, NPR1 antag)
O=C1NCc2ccccc2CC12CCCCN2Cc1ccc(Cl)s1 (centres undefined)	GPT2 inh inconclusive (no result: FLuc inh, NPR1 antag)
CC1=NS(=O)(=O)N(C)C=C1C(=O)OCc1noc(-c2ccccc2Cl)n1	NIH3T3 tox inconclusive, HEK cytotox inconclusive, FLuc inh inconclusive, NPR1 antag 11.2µM
O=C(Nc1cc(F)cc(F)c1)N1CCCC2(C1)Nc1cccnc1NC2=NC1CCCC1 (centres undefined)	NIH3T3 tox inconclusive, HEK cytotox 40µM
COCc1cc(C[C@@H]2CC[C@H](O)[C@@H](CNC3CCN(C)CC3)O2)no1	none
O=C(NC1CCCN(c2cc(-c3ccc(F)cc3)[nH]n2)C1)c1ccccc1Cl (centres undefined)	HEK cytotox inconclusive
COc1ccccc1-c1cccc(C(=O)N2CCC[C@H]2C(=O)N2CCC(c3ccccc3)CC2)c1	NIH3T3 tox inconclusive, HEK cytotox inconclusive (no result: FLuc inh, NPR1 antag)
Cn1ncc2c(C(=O)NCc3ccccn3)cc(-c3ccsc3)nc21	NIH3T3 tox inconclusive, HEK cytotox inconclusive (no result: FLuc inh, NPR1 antag)
Fc1ccccc1-c1noc(-c2ncn3c2COC(c2ccccc2Cl)C3)n1 (centres undefined)	NIH3T3 tox inconclusive, HEK cytotox inconclusive, FLuc inh 15.8µM
O=C(Cc1ccc(N(Cc2ccc(F)cc2)C(=O)c2ccco2)cc1)NCc1ccc(F)cc1	NIH3T3 tox 40µM, HEK cytotox 25µM
COc1ncccc1-c1cnc2n[nH]c(-c3ccccc3C)c2n1	NIH3T3 tox inconclusive, HEK cytotox inconclusive
CCN1c2cc(C(=O)NCc3ccccc3)ccc2C(=O)N2CCCCCC21 (centres undefined)	HEK cytotox 39.8µM
O=c1c2nc(N3CCC(c4ccccc4)CC3)ccc2ncn1-c1cccnc1	NIH3T3 tox inconclusive, HEK cytotox inconclusive, FLuc inh inconclusive
Cc1cc(C)cc(N2CCN(Cc3cn(-c4ccccc4)nn3)CC2=O)c1	HEK cytotox inconclusive
COc1ccc(NC(=O)Cc2c[nH]c3ncc(-c4ccccc4)cc23)cc1	NIH3T3 tox inconclusive
CC(C)Oc1ccc(C(=O)N2Cc3cnn(Cc4ccc(F)cc4)c3C2)cc1	NIH3T3 tox inconclusive, HEK cytotox inconclusive, NPR1 antag inconclusive
C[C@@]12CO[C@H](c3ccccc3)C[C@@H]1C[C@@H](N1CCN(CC3CC3)CC1)C2	HEK cytotox inconclusive (no result: FLuc inh, NPR1 antag, GPT2 inh)
COc1cccc(-c2ccc3ncn(-c4ccc(F)cc4F)c(=O)c3n2)c1	NIH3T3 tox 50µM, HEK cytotox inconclusive, FLuc inh inconclusive
OC[C@@H]1CNC[C@H]1C1CCN(Cc2ccc(Br)cc2F)CC1	NIH3T3 tox inconclusive, HEK cytotox inconclusive
CCCCN1CCN(C(=O)c2csc(N3CCN(c4cccc(Cl)c4)CC3)n2)CC1	NIH3T3 tox inconclusive, HEK cytotox 22µM
COc1ccccc1CNC(=O)C[C@@H]1CCNC[C@@H]1Cc1cc(CSc2ccccc2)on1	NIH3T3 tox 79µM, HEK cytotox inconclusive
O=C(c1ccc(Cl)cc1)N1CCc2sc(C(=O)N3CCOCC3)cc2C1	NIH3T3 tox inconclusive, HEK cytotox inconclusive
CCN1C(=O)CCN(Cc2ccc(F)c(F)c2)CC12CCOCC2	none (no result: FLuc inh, NPR1 antag)
Cc1cc(C)cc(-c2ccc(CN3CCCC(NC(=O)Cc4ccc(F)cc4)C3)cc2)c1 (centres undefined)	NIH3T3 tox inconclusive, HEK cytotox 31.6µM (no result: FLuc inh, NPR1 antag)
O=C(NCc1ccc(Cl)cc1)[C@@H]1Cc2nc[nH]c2CN1Cc1ccc(Cl)cc1	NIH3T3 tox 44.7µM, HEK cytotox 31.6µM, NPR1 antag inconclusive
O=C(O)CCn1ncc2cc(OCC3CCN(C(=O)CCC(F)(F)F)CC3)ccc21	NIH3T3 tox 13µM
COCCNC(=O)[C@H]1C[C@H](Oc2ccccc2)CN1C(=O)c1n[nH]c2ccccc12	none
CCc1ccc(NC(=O)C2CCc3nc(N4CCN(C(=O)C(C)C)CC4)sc3C2)cc1 (centres undefined)	HEK cytotox inconclusive
CC1=C[C@@H](CNS(=O)(=O)c2ccccc2)[C@H](C(C)C)C[C@H]1Cc1nc2ccncc2[nH]1	NIH3T3 tox 79.4µM, HEK cytotox 70.8µM
O=C1CN(C(=O)OCc2ccccc2)CC(O)CN1CCc1ccccc1 (centres undefined)	NIH3T3 tox inconclusive (no result: FLuc inh, NPR1 antag, GPT2 inh)
COc1ccc(-c2ccc(C(=O)NC3CCOCC3)cc2)nn1	none (no result: FLuc inh, NPR1 antag, GPT2 inh)
CCNc1ncnc2sc3c(c12)CCN(Cc1ccc[nH]1)C3	NIH3T3 tox 40µM, HEK cytotox inconclusive
Cc1ccc(NC(=O)N2Cc3[nH]cnc3C[C@H]2c2nc(-c3ccc4ccccc4c3)no2)cc1	NIH3T3 tox inconclusive, HEK cytotox inconclusive, FLuc inh 20µM, GPT2 inh inconclusive
Cc1ccc(CN2CCC(c3nn(C)c(=O)n3Cc3ccccc3)CC2)o1	NIH3T3 tox inconclusive, HEK cytotox inconclusive
COCCn1cc2c3c(cccc31)CN(C(=O)c1cccc(C(F)(F)F)c1)CC2	NIH3T3 tox 31.6µM, HEK cytotox inconclusive
CCc1ccc(NC(=O)c2ccc3c(c2)N(C)C2CCCCN2C3=O)cc1 (centres undefined)	NIH3T3 tox inconclusive, HEK cytotox inconclusive, FLuc inh 14µM
O=C(Nc1ccncn1)[C@@H]1C[C@@H](c2cccc(C(F)(F)F)c2)N(CC2CCOCC2)C1	NIH3T3 tox inconclusive, HEK cytotox 79µM
Cc1ccc(-n2nc(C)c([C@@H]3C=C[C@@H](NS(=O)(=O)c4cccs4)C3)c2C)cc1Cl	NIH3T3 tox 35µM, HEK cytotox 45µM, FLuc inh inconclusive, NPR1 antag inconclusive, GPT2 inh inconclusive
Fc1ccc(OCc2nc(C3CCNC3)no2)cc1 (centres undefined)	none
Cc1cccc(NC(=O)Cn2ccn3nc(-c4ccccc4)c(CO)c3c2=O)c1C	NIH3T3 tox inconclusive, HEK cytotox 89µM
O=c1ncn(CC2CC2)c2ccc(N3CCC(c4ccccc4)CC3)nc12	HEK cytotox inconclusive, FLuc inh 56µM
O=C(Cn1ccn2nc(-c3ccccc3)c(CO)c2c1=O)Nc1cc(Cl)cc(Cl)c1	HEK cytotox 50.1µM
CNC(=O)c1cc(C)nc2onc(C3CCCN(C(=O)NC(C)C)C3)c12 (centres undefined)	none (no result: FLuc inh, NPR1 antag, GPT2 inh)
N#Cc1ccc(CN2CCC3(CC2)CC(=O)c2ccc(Cl)cc2O3)cc1	HEK cytotox inconclusive, NPR1 antag inconclusive
COc1cccc(CN2CC[C@@H]3C(=O)NCCCCCCN(Cc4ccncc4)[C@@H]3C2)c1OC	none
CC1=C[C@@H](CNC(=O)CC(C)(C)CC(=O)O)[C@H](C(C)C)C[C@H]1Cc1nc2ccccc2n1C	NIH3T3 tox inconclusive

Screening data as filed in PubChem.
